HSV replic up: HSV replication enhancement; HSV replication augmentation in cells, fold increase; maximum fold increase; 0.005% of 220,000 active; in the data active means maximum fold increase above about 1.5; inconclusive means no clear call, values can overlap the other calls; tested in PC3 cells
S1P4 ag: agonists of human S1P4 receptor; 0.35% of 220,000 active; activation, % at 4.98 µM; S1P4-expressing cell line, agonist reporter assay; in the data active means activation above about 11%
Target sequence (O95977 whole entry, looked up): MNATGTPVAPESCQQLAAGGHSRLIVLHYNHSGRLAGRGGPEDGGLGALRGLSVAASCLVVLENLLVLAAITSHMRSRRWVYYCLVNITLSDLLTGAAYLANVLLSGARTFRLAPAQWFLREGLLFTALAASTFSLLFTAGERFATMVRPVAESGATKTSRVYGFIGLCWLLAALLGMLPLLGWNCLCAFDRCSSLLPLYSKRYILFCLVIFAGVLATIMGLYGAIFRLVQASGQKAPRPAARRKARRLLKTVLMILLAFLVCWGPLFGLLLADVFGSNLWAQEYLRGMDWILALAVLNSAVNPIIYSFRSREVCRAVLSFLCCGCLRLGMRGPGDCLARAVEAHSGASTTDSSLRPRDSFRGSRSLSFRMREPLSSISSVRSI
zVAD death inh: blocks zVAD induced death of L929 cells. L929 zVAD necroptosis rescue, ATP luminescence, 24 h; with zVAD 60 µM. viability rescue, % at 10 µM. 0.38% of 220,000 active. AID 1377;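 active means activation, scaled between plate controls, above about 75%, limit read from the data; inactive means activation under that limit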
Hsp70 activator: Hsp70 transcriptional activation, primary screen | HeLa Hsp70 promoter luciferase reporter, luminescence; scaled: vehicle 0, proteasome-inhibitor control 100% | AID 1203 | 0.04% of 200,000 active | activation, % at 10 µM;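 active means activation above the mean across all tested compounds plus 3 SD, cutoff set per campaign, cut at about 5.5% in these data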
S1P4 antagonist: antagonists of human S1P4 receptor. O95977. S1P4-expressing cells, antagonist mode, reporter read-out. inhibition, % at 4.98 µM. 0.26% of 220,000 active. AID 1510; in the data active means inhibition above about 29%
TNF death inh: blocks TNF-alpha induced death of Jurkat FADD-/- cells; Jurkat FADD-/- TNF necroptosis rescue, ATP luminescence, 24 h; 0 = TNF only, 100 = no-TNF cells; activation (protection from cell death), % at 10 µM; 0.068% of 220,000 active;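 active means activation, meaning protection from cell death, of at least 50% relative to plate controls; inactive means activation below 50%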;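 further: necroptosis triggered by 40 ng/mL TNF-alpha added together with compound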
S1P4 ag conf: confirmation of human S1P4 receptor agonists; shares compounds with S1P4 ag; S1P4 agonist cell-based reporter assay; activation, % at 4.98 µM; 7% of 740 active; AID 1523; in the data active means activation above about 12%
S1P1 agonist: counter-screen for S1P4 agonists: agonists of human S1P1 | shares compounds with S1P4 ag | S1P1 agonist cell-based assay, activation | activation, % at 4.98 µM | 4% of 740 active | AID 1563; in the data active means activation above about 21%
Of the large screens only hits and unclear results are named; the others gave an inactive call (follow-up assays come after a bar, where shown). This is a sample that favours compounds with a hit; in the whole collection about 1% have one here.

Cc1cc(-c2ccccc2)nc2cc(C(=O)NCc3ccco3)nn12	none
Cc1nn(Cc2ccc(Cl)cc2Cl)c(C)c1NC(=O)NC12CC3CC(CC(C3)C1)C2	none
Cc1ccc(S(=O)(=O)N(C)C)cc1-n1c(SCC(=O)Nc2ccc(F)cc2)nc2ccccc2c1=O	S1P4 ag 11 | S1P4 ag conf inactive | S1P1 agonist inactive
CC(=O)NC(=S)Nc1sc2c(c1C(N)=O)CCC(C)C2 (stereo not drawn)	none
CCCc1nn(C)c(C(N)=O)c1[N+](=O)[O-]	S1P4 ag 11.9 | S1P4 ag conf inactive | S1P1 agonist inactive
Cc1cccc(N2C(=O)CC(N3CCN(c4ccccn4)CC3)C2=O)c1 (stereo not drawn)	none
NC(=S)c1cc2ccc(O)cc2oc1=O	S1P4 ag 67.0 (no result: HSV replic up) | S1P4 ag conf 16.5 | S1P1 agonist inactive
Cc1cc(/C=N/n2cnnc2)c(C)n1-c1ccc(Cl)cc1Cl	none
CCOc1ccc(NC(=O)CCn2c(=O)[nH]c3ccsc3c2=O)cc1	S1P4 ag 24.1 | S1P4 ag conf inactive | S1P1 agonist inactive
CCCN(Cc1nnc(-c2ccccc2Cl)o1)C(=O)c1cc([N+](=O)[O-])cc([N+](=O)[O-])c1	S1P4 ag 18.8 | S1P4 ag conf inactive | S1P1 agonist inactive
CC(=O)N(CCCN(C)C)Cc1ccccn1	S1P4 ag 20.2 (no result: Hsp70 activator) | S1P4 ag conf inactive | S1P1 agonist inactive
Cc1nn(C(=O)c2nn(C)cc2[N+](=O)[O-])c(C)c1Br	none
C/C(=N\N1CCN(Cc2ccccc2Cl)CC1)c1ccc(F)cc1	none (no result: Hsp70 activator)
CCc1ccc(C(=O)N/N=C/c2cccc3ccccc23)nc1	none
CC(C)c1cc(C(=O)OCC(=O)NC(=O)NCc2ccco2)c(O)c(C(C)C)c1	S1P4 ag 43.6 | S1P4 ag conf 36.0 | S1P1 agonist inactive
COc1ccccc1CNCc1cc(OC)c(OC)c(OC)c1	none
Cn1c(O)c(N=NC(=S)Nc2ccccc2F)c2cc(S(=O)(=O)N3CCOCC3)ccc21	S1P4 ag 17.1 | S1P4 ag conf inactive | S1P1 agonist inactive
CC1CCC2(CC1)OCC1(CCC3(COC4(CCC(C)CC4)OC3)C1=O)CO2 (stereo not drawn)	none
O=C(O)CCC1(c2ccccc2)NC(=O)NC1=O (stereo not drawn)	none (no result: Hsp70 activator)
O=C(CC1SC(=O)NC1=O)Oc1ccc(/C=N/NC(=O)c2ccccc2O)cc1 (stereo not drawn)	none (no result: Hsp70 activator)
C/C(=N\NC(=O)C(C)n1nc(C)c([N+](=O)[O-])c1C)c1ccccc1O (stereo not drawn)	S1P4 ag 103.0 | S1P4 ag conf inactive | S1P1 agonist inactive
O=c1cc(-c2ccccc2)[nH]n1-c1ccc([N+](=O)[O-])cc1	none
Cc1cc(C)c(C)c(S(=O)(=O)NC2CCN(Cc3ccccc3)CC2)c1C	none
O=C(CCSc1ccccc1)NCc1cccnc1	S1P4 ag 11.2 | S1P4 ag conf inactive | S1P1 agonist inactive
Cc1ccc(NC(=O)N2CCN(c3ncccc3C(F)(F)F)CC2)cc1	none (no result: Hsp70 activator)
O=C(Cn1c(Cc2ccccc2)nc2ccccc21)NCc1ccc2c(c1)OCO2	S1P4 ag 22.4 | S1P4 ag conf inactive | S1P1 agonist inactive
CC(C)=C(NC(=O)c1ccccc1Br)C(=O)NCCc1nc2ccccc2[nH]1	none (no result: Hsp70 activator)
O=c1cc(CSc2nc(NCc3ccccc3)c3ccccc3n2)nc2ccc(Cl)cn12	S1P4 ag 28 | S1P4 ag conf inactive | S1P1 agonist inactive
Cc1cc(C)nc(N/N=C/c2ccc(N3CCOCC3)cc2)n1	S1P4 ag 175.2 | S1P4 ag conf 21.1 | S1P1 agonist inactive
C/C(=N/NC(N)=S)c1cc2ccc(O)cc2oc1=O	HSV replic up inconclusive, S1P4 ag 38.8 (no result: Hsp70 activator) | S1P4 ag conf 17.8 | S1P1 agonist inactive
CN(CCNC(=O)c1cc2c(=O)n(C)c3ccccc3c2n1C)Cc1ccccc1	none
Cc1ccc2nc(-c3ccc(NS(=O)(=O)c4ccc(F)c(F)c4)cc3)sc2c1	S1P4 ag 29.9 | S1P4 ag conf inactive | S1P1 agonist inactive
COc1cc(CNCCO)cc(Cl)c1OCc1ccccc1Cl	S1P4 ag 11.1 | S1P4 ag conf inactive | S1P1 agonist inactive
COc1ccccc1-n1c(SCC(N)=O)nnc1-c1ccc(S(=O)(=O)N2CCCCC2)cc1	S1P4 ag 22.9 | S1P4 ag conf inactive | S1P1 agonist inactive
Cc1cccc(N=Cc2cc3c(cc2[N+](=O)[O-])OCO3)c1	S1P4 ag 15.6 | S1P4 ag conf inactive | S1P1 agonist inactive
Cc1ccn2cc(-c3cccc([N+](=O)[O-])c3)nc2c1	none
COC(=O)C1=CNC=C(C(=O)OC)C1c1ccc(C(=O)OC)cc1	none
CSc1ncccc1C(=O)OCC(=O)Nc1ccc(S(=O)(=O)N2CCCC2)cc1	S1P4 ag 58.2 (no result: HSV replic up) | S1P4 ag conf inactive | S1P1 agonist inactive
CC1C2=C(CC(C)(C)CC2=O)NC2=C1C(=O)CC(C)(C)C2	S1P4 ag 17.7 | S1P4 ag conf inactive | S1P1 agonist inactive
O=C(Nc1nccs1)c1ccc(N2C(=O)C3CCCCC3C2=O)cc1 (stereo not drawn)	none
COc1ccc(CCN2C(=O)CC(NCc3ccc4c(c3)OCO4)C2=O)cc1OC (stereo not drawn)	S1P4 ag 18.9 | S1P4 ag conf inactive | S1P1 agonist inactive
Nc1nnn(CC(=O)N/N=C/c2cccc(Cl)c2)n1	none (no result: Hsp70 activator)
COc1ccc(OC)c(/C=N/NC(=O)Cc2nc3ccccc3[nH]2)c1	S1P4 ag 11.5 | S1P4 ag conf inactive | S1P1 agonist inactive
CCC(=O)NCCc1nc(-c2ccccc2)no1	none (no result: S1P4 ag, zVAD death inh, Hsp70 activator, S1P4 antagonist, TNF death inh)
COc1cccc(NC(=O)CN(c2cccc(C(F)(F)F)c2)S(C)(=O)=O)c1	S1P4 ag 11.7 | S1P4 ag conf inactive | S1P1 agonist inactive
Cc1oc(C(C)(C)C)c(CN2CCOCC2)c1C(=O)O	none
O=C(O)c1ccc(N/N=C/c2ccc(-c3ccccc3Cl)o2)cc1	S1P4 ag 11.3 (no result: Hsp70 activator) | S1P4 ag conf inactive | S1P1 agonist inactive
Cn1c2ccc(F)cc2c2ncn(CC3CCCO3)c(=O)c21 (stereo not drawn)	none (no result: Hsp70 activator)
Cc1cc(C=NCCCO)c(C)n1-c1cc(Cl)ccc1Cl	S1P4 ag 13.2 | S1P4 ag conf 21.4 | S1P1 agonist inactive
C(=N\Nc1nc(Nc2ccccc2)nc(Nc2ccccc2)n1)/c1ccncc1	none
Clc1ccc(-n2cnnn2)cc1	none

Screening results deposited in PubChem BioAssay by several laboratories.
